The list is not random: actives were taken first. Their share in the collection is about 3.2%.
Sm TGR block: blocks Schistosoma mansoni thioredoxin glutathione reductase; purified TGR, DTNB reduction, TNB absorbance 405 nm; Potency, µM (doses to about 114 µM), for the others: top-dose activity change, negative = inhibition, actives largely listed as inhibitors; 360,000 tested, 3% active; AID 485364; further: nearly all actives have a fitted effect of over 60% in size
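TGR 20 nM + NADPH 100 uM (dispensed conc.), cpd preinc 15 min RT; start with NADPH (500 uM addition) then DTNB (15 mM addition). Kinetic TNB absorbance, 405 nm filter. Four-parameter Hill fit across titration.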
RE007 growth inh: less growth of the S. pombe RE007 Vpr strain; S. pombe RE007 Vpr strain, BacTiter-Glo ATP luminescence, 24 h; Potency, µM (series often up to 92.2 µM), without a hit: at the top dose activity change, negative = less growth, most hits filed as inhibitors; 360,000 tested, 0.21% active; active means well fitted falling curve with a large enough effect; inconclusive means small, poorly fitted or top-dose-only effect; inactive means no such curve, though single readings can be large or run the other way; further: nearly all actives have a fitted effect of over 50% in size
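Fission yeast strain RE007, carrying one chromosomally integrated HIV-1 vpr copy, was seeded at OD 0.01 in PMG+AL medium with 23 nL pinned compound. After 24 h at 30 °C and 99% humidity, viability was read by BacTiter-Glo luminescence.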
AmpC inh detg: AmpC beta-lactamase inhibition with detergent present | P00811 | AmpC hydrolysis of nitrocefin, absorbance 480 nm, 0.01% Triton | Potency, µM (doses to about 114 µM), inactives show top-dose activity change, negative = inhibition, hits mostly inhibitors | 370,000 tested, 0.041% active | AID 485294;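 further: 0% = no-compound wells and -100% = no-enzyme wells; nearly all actives have a fitted effect of over 25% in size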
Target sequence (P00811 whole entry, looked up): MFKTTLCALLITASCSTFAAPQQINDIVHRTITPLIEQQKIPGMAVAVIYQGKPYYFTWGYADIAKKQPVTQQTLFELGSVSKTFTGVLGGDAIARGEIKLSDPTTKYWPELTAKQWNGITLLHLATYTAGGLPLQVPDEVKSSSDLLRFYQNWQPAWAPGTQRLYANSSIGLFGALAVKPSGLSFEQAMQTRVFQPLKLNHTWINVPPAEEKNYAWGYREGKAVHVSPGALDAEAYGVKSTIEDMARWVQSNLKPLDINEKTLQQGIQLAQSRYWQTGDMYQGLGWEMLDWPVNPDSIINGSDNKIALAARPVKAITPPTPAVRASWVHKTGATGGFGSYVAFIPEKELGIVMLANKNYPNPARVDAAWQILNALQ
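20 mM phosphate pH 7.0 + 0.01% (detergent screen) or 0.0001% Triton X-100; 5.3 nM AmpC reagent; cpd preinc 15 min RT; nitrocefin (800 uM stock) to start; A480 q20 s × 4 min; Activity was normalised to no-enzyme and no-compound control wells.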
AMA1-RON2 inh: AMA1-RON2 (P. falciparum) interaction inhibition. AlphaScreen AMA1-biotinylated RON2 peptide binding. 360,000 tested, 0.2% active. Potency, µM (highest dose often 58.2 µM), for inactives: at the top dose activity change, negative = inhibition, actives largely listed as inhibitors;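 further: 0% = vehicle wells and -100% = peptide control; nearly all actives have a fitted effect of over 45% in size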
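AMA1 (3D7) with his tag at 25 nM final met compounds first, then biotinylated RON2 peptide at 25 nM; detection used donor plus acceptor beads, 10 µg/mL apiece, read by AlphaScreen after 30 min at room temperature.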
AmpC no deterg: AmpC beta-lactamase inhibition without detergent; P00811; AmpC nitrocefin hydrolysis, absorbance 480 nm, 0.0001% Triton; Potency, µM (highest dose often 57.1 µM), for the others: at the top dose activity change, negative = inhibition, usual class: inhibitors; 330,000 tested, 0.52% active; AID 485341;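 further: plate controls were no compound for no effect and no enzyme for full effect; nearly all actives have a fitted effect of over 20% in size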
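AmpC (5.3 nM in the dispensed reagent) in 20 mM phosphate pH 7.0 with 0.01% (detergent screen) or 0.0001% Triton X-100 was preincubated with compounds for 15 min at room temperature. Nitrocefin was then added from an 800 uM solution, and hydrolysis was followed at 480 nm.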
* marks the source's active call; other numbers are inactive results; u = inconclusive; x = not tested or not shown; [ ] = another dose, or the depositor's remark. Unless noted, the call rests on the fitted dose curve; in most records, active means well fitted curve in the direction sought with a large enough effect; inconclusive means small, poorly fitted or top-dose-only effect, or another doubt; inactive means no such curve, though single readings can be large; an effect the other way counts as inactive or inconclusive. Unless noted, on the % scale 0 is the no-effect control and ±100 the full control effect; potency means the concentration at half of the fitted maximal effect.

SMILES | Sm TGR block | RE007 growth inh | AmpC inh detg | AMA1-RON2 inh | AmpC no deterg
COc1cc(C2/C(=C(\O)c3ccc4c(c3)OCCO4)C(=O)C(=O)N2Cc2ccco2)ccc1O (stereo unspecified) | 45.3% | 2.7% | 1.4% | -5.7% | -23.6%
Cc1cc(-c2nc(C)c(-c3nnc(SCC(=O)Nc4cc(Cl)cc(Cl)c4)n3C)s2)no1 | -8.9% | -14.3% | 1.1% | -8.8% | -4.9%
Cc1c(CCNC(=O)c2c(F)cccc2F)sc2nc(-c3ccc(F)cc3)nn12 | 0.6% | x | 6.6% | x | x
Cc1ccc(S(=O)(=O)NCCc2nnc3ccc(SCc4ccc(F)cc4)nn23)cc1 | -5.0% | x | -0.8% | x | x
O=S(=O)(CC(CN1CCCC1)N1CCCC1)c1ccc2ccccc2c1 (stereo unspecified) | 15.8µM* | -10.5% | u | -15.2% | 64.4%
Cc1cc(C)c2cc(CN(Cc3ccco3)C(=O)NCc3ccccc3)c(=O)[nH]c2c1 | 50.1µM* | -9.1% | 8.1% | 0.8% | 29.6%
CC(C)(C)C(=O)NC(=S)Nc1cccc(C(=O)O)c1 | 14.8% | 13.9% | -2.7% | 24.6% | 2.7%
O=C(COc1ccc(S(=O)(=O)N2CCCCC2)cc1)N1CCN(Cc2ccccc2)CC1 | 28.2µM* | -9.2% | -6.1% | 4.1% | 94.1%
Cc1c(-c2ccccc2)nc(-c2ccccc2)[nH]c1=O | -0.6% | 1.7% | u | -13.1% | 1.5%
O=C(CC1S/C(=N/N=C/c2c[nH]c3ccc(OCc4ccccc4)cc23)NC1=O)Nc1ccccc1 (stereo unspecified) | 1.0% | 9.9% | u | -8.0%[2.32 µM] | 5.01µM*
CN(CCC1CCOCC1)C(=O)CC1C(=O)NCCN1Cc1ccccc1F (stereo unspecified) | 44.7µM* | -6.8% | -5.6% | 32.6% | 60.1%

Assay outcomes: PubChem BioAssay, National Center for Advancing Translational Sciences (NCATS)
